High-throughput results (PubChem BioAssay)
In the library only some 4.9% were active in any assay of this set; here they are far more common.
tim23-1 inh – growth inhibitors of tim23-1 mutant yeast, primary screen, luminescence, uHTS; inhibition, % at 20 µM; AID 463212, 2010; 1.3% of 330,000 active; S. cerevisiae tim23-1 growth, BacTiter-Glo luminescence, 24 h;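 active = growth inhibition of the mutant yeast at or above 50%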;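 note: temperature-sensitive mutant grown at 25 °C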
tim10-1 inh – growth inhibitors of tim10-1 mutant yeast, primary screen, luminescence, uHTS; S. cerevisiae tim10-1 ts strain growth, BacTiter-Glo, 24 h; inhibition, % at 20 µM; 2.2% of 330,000 active;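 active = inhibition of at least 40%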;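 note: mutant grown at 25 °C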
SKKanGAS inh – S. pyogenes SKKanGAS growth inhibitors in kanamycin, primary screen, streptokinase expression inhibitor project, SKKanGAS strain, BacTiter-Glo luminescence; 6 h; AID 1662, 2009; inhibition, % at 7.5 µM; 1.3% of 300,000 active;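 active = mean replicate score, as percent of positive control median, at least 50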;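 note: strain carries kanamycin resistance gene driven by streptokinase promoter and grows in 40 µg/ml kanamycin; loss of luminescence reflects streptokinase promoter inhibition or plain growth inhibition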
NALP3 yeast inh – NALP3 inflammasome inhibitors in reconstituted yeast, primary screen, luminescence, uHTS; 0.39% of 330,000 active; Yeast reconstituted NLRP3/ASC/caspase-1, beta-gal luminescence, 24 h; inhibition, % at 10 µM; AID 2825, 2010;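 active = inhibition of 50% or more; inactive = inhibition below 50%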
NALP1 yeast inh – NALP1 inflammasome inhibitors in reconstituted yeast, colorimetric, S. cerevisiae, triplicate retest. inhibition, % at 10 µM. 0.61% of 280,000 active. S. cerevisiae NALP1/ASC/caspase-1 growth, X-gal OD620, 72 h; in the data active = inhibition mostly above about 24%, no sharp cut-off; inactive = mostly below about 32%
TIM10 inh – growth inhibitors of isogenic TIM10 control yeast, primary screen, counter-screen for tim10-1 yeast inhibitor project, luminescence, uHTS; S. cerevisiae TIM10 strain growth, BacTiter-Glo luminescence, 24 h; inhibition, % at 10 µM; 1.4% of 330,000 active;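 active = inhibition of 40% or more at the single tested concentration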;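 note: wild-type TIM10 isogenic control strain grown at permissive 25 °C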
tim10-1 confirm – growth inhibitors of tim10-1 mutant yeast, confirmation, single concentration, luminescence, S. cerevisiae; shares compounds with tim10-1 inh; inhibition, % at 20 µM; 56% of 7,400 active; S. cerevisiae tim10-1 ts strain growth, BacTiter-Glo, 24 h;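 active = inhibition of yeast growth at or above a set limit in either of two repeat tests at 20 µM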;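 note: tim10-1 mutant grown at permissive 25 °C to find synthetic lethal compounds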
Each line names hits and unclear results; the compound was inactive in the other large screens (follow-up assays come after a bar, where shown).

COc1ccc(CCNC(=O)C(C)n2nc(C)c3c(C)n(-c4ccc(C)cc4)nc3c2=O)c(OC)c1 (stereo not given)	none
CCc1ccc(/C=C2\Oc3cc(OC(=O)N4CCOCC4)ccc3C2=O)cc1	tim10-1 inh 50.5 | tim10-1 confirm inactive
C#CCSc1nnc(C)c(C)n1	none (no result: NALP1 yeast inh)
Nc1nc(SCc2cccc([N+](=O)[O-])c2)n[nH]1	none
O=C(N/C(=C\c1ccc([N+](=O)[O-])cc1)C(=O)N1CCCCC1)c1ccccc1	none
N#Cc1ccc(/C=C/C(=O)c2ccccc2)cc1	tim10-1 inh 48 | tim10-1 confirm 43
Oc1ccccc1-c1nc(NCc2cccnc2)c2ccccc2n1	tim10-1 inh 49 | tim10-1 confirm 57
COc1ccc(NC2CCN(C3CC(=O)N(c4ccc(F)c(Cl)c4)C3=O)CC2)cc1 (stereo not given)	tim10-1 inh 53.8 | tim10-1 confirm 42.0
Cc1ccc(NC(=O)NCCSc2ccc(C)cc2)cc1	none
O=C(NC(=S)NNC(=O)c1ccco1)c1ccc(Br)cc1	tim10-1 inh 41, SKKanGAS inh 55 | tim10-1 confirm inactive
O=C(C1CCN(S(=O)(=O)c2cccc3nsnc23)CC1)N1CCc2ccccc21	none
N#CC(=C=[N-])c1nc2ccccc2nc1-[n+]1cccc(NC(=O)c2cccs2)c1	none
CN1/C(=C/C2CC(=O)N(c3cccc4ccccc34)C2=O)C(C)(C)c2ccccc21 (stereo not given)	tim10-1 inh 51 | tim10-1 confirm 39
CCOc1cccc(-c2nn3c(-c4ccco4)nnc3s2)c1	tim10-1 inh 42 | tim10-1 confirm inactive
Cc1cccc(N2C(=O)CN(Cc3sccc3C)C2=S)c1	none
Oc1ccc(/C=N/Nc2nccnc2Cl)cc1	tim10-1 inh 47 | tim10-1 confirm 40
CC(=O)NC(=S)Nc1cccc([N+](=O)[O-])c1	none
O=C(NC(c1cccnc1)C(F)(F)F)c1cc(COc2ccc3c(c2)CCCC3)on1 (stereo not given)	tim10-1 inh 42 | tim10-1 confirm inactive
COc1cc(C(=O)NNC(=O)COc2ccccc2Cl)ccc1OCC(=O)N1CCOCC1	none (no result: SKKanGAS inh, NALP1 yeast inh)
CCc1nn(-c2ccccc2)c(=S)c2ccccc12	tim10-1 inh 46 | tim10-1 confirm 52
CC1=C(C(=O)OCCc2ccccc2)C(c2ccsc2)NC(=O)N1C (stereo not given)	none
O=C(c1cc(=O)c2ccccc2o1)N1CCN(c2cccc(Cl)c2)CC1	tim10-1 inh 44 | tim10-1 confirm inactive
Clc1ccc(-c2nn3c(C4COc5ccccc5O4)nnc3s2)cc1 (stereo not given)	tim10-1 inh 56 | tim10-1 confirm 38
COc1ccc(-c2nnc(COc3ccc4ccccc4c3)o2)cc1OC	tim10-1 inh 43 | tim10-1 confirm inactive
COc1ccc(S(=O)(=O)N2CCN(c3ccccc3OC)CC2)cc1	tim10-1 inh 43 | tim10-1 confirm 34
O=C(/C=C/c1ccc2c(c1)OCO2)c1ccco1	none
COCCCNC(=O)CN(c1cccc(Cl)c1)S(C)(=O)=O	none
O=C(C1COc2ccccc2O1)N1CCN(c2nc3c(F)cc(F)cc3s2)CC1 (stereo not given)	tim10-1 inh 40 (no result: NALP1 yeast inh) | tim10-1 confirm inactive
COc1cc(C(C#N)N2N=C(c3ccccc3)CC2c2ccccc2)ccc1O (stereo not given)	tim10-1 inh 43 | tim10-1 confirm inactive
O=C(O)c1cc([N+](=O)[O-])ccc1NCc1ccccn1	none (no result: SKKanGAS inh, NALP1 yeast inh)
COc1ccc(C(=O)O/N=C(\N)c2ccccc2)cc1OC	tim10-1 inh 51.1 | tim10-1 confirm 53.3
Clc1ccc(Cn2cc(/C=N/n3cnnc3)c3ccccc32)c(Cl)c1	none
O=[N+]([O-])c1ccc(/C=C/c2ccc3ccccc3n2)cc1	none
Cc1cc(C)c(Cn2cnc3ccccc32)c(C)c1	tim10-1 inh 43 | tim10-1 confirm inactive
Cc1ccccc1N=Nc1c(C)[nH]n(C(N)=S)c1=O	tim10-1 inh 41 | tim10-1 confirm inactive
Cc1cccc(NC(=O)CN2CCN(C(=O)c3c(C)nn(Cc4ccccc4)c3C)CC2)c1C	none (no result: SKKanGAS inh, NALP1 yeast inh)
CCOC(=O)c1cccnc1SCC(=O)N(CC)c1cccc(C)c1	tim10-1 inh 40 | tim10-1 confirm 35
Cc1cccc(Cn2cnc3c(nnn3Cc3ccc(Cl)cc3)c2=O)c1	none
Cc1ccccc1C(=O)NNC(=S)NC(=O)c1cccs1	tim10-1 inh 53, SKKanGAS inh 69 | tim10-1 confirm inactive
Cn1c(SCc2ccc(C#N)cc2)nnc1-c1ccccc1	none
CC(C)(C)C1C=C(Sc2ccccc2)C(=O)O1 (stereo not given)	tim10-1 inh 44 | tim10-1 confirm 35
COc1ccc(/C=N/Nc2cc(C)nc(-n3nc(C)cc3C)n2)cc1	none
CC(C)CC(=O)N1CCN(Cc2ccc(Cl)cc2)CC1	none
C/C(=N\NC(=S)Nc1c(C)cccc1C)c1ccc(OC(F)F)cc1	tim10-1 inh 43 | tim10-1 confirm 41
COc1cccc(N2CCN(C3CC(=O)N(c4ccc(F)c(Cl)c4)C3=O)CC2)c1 (stereo not given)	tim10-1 inh 40.9 | tim10-1 confirm inactive
CC(=O)Oc1c(C)cc(Cl)cc1C(=O)Nc1ccc([N+](=O)[O-])cc1Cl	none (no result: SKKanGAS inh)
C=CCn1c(N)c(C(=O)Nc2cccc(C)c2)c2nc3ccccc3nc21	tim10-1 inh 61, SKKanGAS inh 51 | tim10-1 confirm 49
N#Cc1c(N2CCCCC2)nc(N)c2c(N)nc3c(c12)CC(c1ccccc1)O3 (stereo not given)	tim10-1 inh 41 | tim10-1 confirm inactive
CCCn1nc(C(=O)N2CCN(S(=O)(=O)c3ccc(C)c(C)c3)CC2)c2ccccc2c1=O	none (no result: SKKanGAS inh, NALP1 yeast inh)
Cc1nc(N)sc1-c1csc(Nc2ccc(Cl)cn2)n1	tim10-1 inh 56.7 | tim10-1 confirm 38.1
Cc1cccc2cc3c(N)c(C(=O)N4CCOCC4)sc3nc12	tim10-1 inh 42 | tim10-1 confirm 34
Cc1cc(C(=O)C(C)Sc2cccc[n+]2[O-])c(C)n1-c1ccc(Cl)cc1 (stereo not given)	none
CCOC(=O)C1CCCN(C(=O)CCCn2c(=O)c3cccn3c3cccnc32)C1 (stereo not given)	none
COc1ccccc1C(=O)N1CCN(c2nc3cc(C)c(C)cc3cc2C#N)CC1	tim10-1 inh 43 | tim10-1 confirm inactive
